Assay results: PubChem BioAssay (NCATS)
Inconclusive results are not listed. Activity calls are given as the source filed them. Calls follow the shape of the full dose curve.

assay: S16 Schwann cell PMP22 intronic element beta-lactamase assay (AID 624044); conditions: S16 rat Schwann cells, PMP22 element beta-lactamase FRET, 24 h; ratio activity, negative = inhibition: at 38.3 µM (top of the series); also: nearly all actives have a fitted effect of over 15% in size
Excerpt: Description: Charcot-Marie-Tooth-Association [CMTA] National Center for Advancing Translational Sciences [NCATS] Charcot-Marie-Tooth (CMT) disease was first characterized by Jean-Martin Charcot and Pierre Marie in France and, independently, by Howard Henry Tooth in England in 1886. CMT is one of the most common inherited neurological diseases, affecting approximately 1 in 2,500 Americans. […] The most prevalent type of CMT is known as CMT1A and caused by a duplication of the PMP22 gene which leads to over-expression of this protein. PMP22 is a glycosylated intrinsic membrane protein accounting for 2-5% of the myelin protein content, and its over-expression results in demyelination and subsequently axonal loss. A pair of cellular transcription-based assays was developed in the S16 rat Schwann cell lines (Hai, M., et al., 2002) stably transfected with orthogonal reporters - firefly luciferase (Fluc) and beta-lactamase (beta-Lac) - whose expression is driven by an intronic regulatory element of the PMP22 gene (Jones, E.A., et al., 2011) to recapitulate endogenous expression of PMP22. The current assay employs Blac as a reporter of PMP22 expression. A comprehensive library of approved drugs, the NCGC Pharmaceutical Collection (Huang, R., et al., 2011), was screened in the cross-validating platform of the orthogonal reporter assays to identify drug modulators inhibitory towards PMP22 expression. A set of counter-screens was devised to address non-specific activity of the library. An ATP-dependent CellTiter-Glo assay (developed by Promega Corp) was utilized to control cell viability. In addition, biochemical Fluc enzyme assay was performed to assess direct inhibition of the Fluc enzymatic activity. References Hai, M., Muja, N., DeVries, G.H., Quarles, R.H. and Patel, P.I. Comparative analysis of Schwann cell lines as model systems for myelin gene transcription studies. J Neurosci Res, 2002. 69(4): pp 497-508 Huang, R., Southall, N., Wang, Y., Yasgar A., Shinn P., Jadhav, A. , Nguyen, D.-T. and Austin, C.P., The NCGC pharmaceutical collection: a comprehensive resource of clinically approved drugs enabling repurposing and chemical genomics. Sci Transl Med, 2011. 3(80): p. 80ps16.
S16 Schwann cell PMP22 intronic element beta-lactamase assay The beta-Lac-expressing S16 cells were seeded in black clear-bottom 1536 well plates at between 500-750 cells/6uL in DMEM medium containing 10% FBS, w/o phenol red. After overnight incubation at 37 degree Celsius/5% C02, 23 nL of compounds or DMSO were delivered to each well using a pin tool, followed by 24h-incubation at 37 degree Celsius/5% C02. Then one microl of LiveBLAzer FRET B/G detection mix (Invitrogen) was added to each well. An EnVision plate reader (PerkinElmer) was used to detect the dual beta-Lac output composed of fluorescence at 460nm for beta-Lac expression and FRET at 535nm for cell viability. The % signal at 535 nm was scaled to a full range of DMSO and zero and then normalized using the maximum response observed in the screen as 100% activity. The % signal at 460nm was normalized to the average readings of potassium clavulanate (a positive control) - treated cells relative to DMSO-treated cells (0% Activity). The concentration-effect curves were then classified based on curve quality (r2), response magnitude and degree of measured activity.
Potency is read from the fitted curve at half-maximal effect.

Potency, inactive:
COc1ccc(CC(C)NCC(O)c2ccc(O)c(NC=O)c2)cc1 (stereo not given)
O=[N+]([O-])O[C@H]1CO[C@H]2[C@@H]1OC[C@H]2O
CC1(C)SC2[C@@H](N=CN3CCCCCC3)C(=O)N2[C@H]1C(=O)O (stereo not given in full)
Cc1cnc(C(=O)O)cn1
CC(=O)OCC(=O)[C@@]1(O)CCC2C3CCC4=CC(=O)C=CC4(C)C3C(O)C[C@]21C (stereo not given in full)
Cc1cc(O)c2c(c1)OC1(C)CCC3C(C)(C)CCCC34COC2C14 (stereo not given)
CCN(CC)C(=O)[C@@]1(c2ccccc2)C[C@@H]1CN
C[C@]12CC[C@@H]3c4ccc(O)cc4CC[C@H]3[C@@H]1C[C@H](O)C2O (stereo not given in full)
NC(=O)c1ncn(C2OC(CO)C(O)C2O)c1N (stereo not given)
C/C(=C(/CCO)SS/C(CCO)=C(\C)N(C=O)Cc1cnc(C)nc1N)N(C=O)Cc1cnc(C)nc1N
CC1=C(/C=C/C(C)=C\C=C\C(C)=C\C=C\C=C(C)\C=C\C=C(C)\C=C\C2=C(C)C[C@@H](O)CC2(C)C)C(C)(C)C[C@H](O)C1
C[C@]12CC[C@@H]3c4ccc(O)cc4C[C@@H](CCCCCCCCCS(=O)CCCC(F)(F)C(F)(F)F)C3[C@@H]1CC[C@@H]2O (stereo not given in full)
C=C1N[C@]2(C(=O)COC(C)=O)[C@@H](C[C@H]3[C@@H]4CCC5=CC(=O)C=C[C@]5(C)[C@H]4[C@@H](O)C[C@@]32C)O1
CC1=C[C@@H](O)CC(C)(C)[C@@H]1/C=C/C(C)=C/C=C/C(C)=C/C=C/C=C(C)/C=C/C=C(C)/C=C/C1=C(C)C[C@H](O)CC1(C)C
C=C1CC2C3C=C(C)C4=CC(=O)CCC4(C)C3CCC2(C)[C@@]1(OC(C)=O)C(C)=O (stereo not given in full)
O=C(O)Cc1sc(-c2ccc(Cl)cc2)nc1-c1ccccc1
CC(=O)NC1[C@H](O)C[C@@](O)(C(=O)O)O[C@H]1[C@H](O)[C@H](O)CO (stereo not given in full)
OCCN1CC(O)C(O)C(O)C1CO (stereo not given)
CC1(C)OC[C@@H]2O[C@@]3(C(=O)O)OC(C)(C)O[C@@H]3[C@@H]2O1
CO/N=C(/C(=O)N[C@@H]1C(=O)N2C(C(=O)O)=C(CSC(=O)c3ccco3)CSC12)c1csc(N)n1 (stereo not given in full)
CC1(C)O[C@@H]2C[C@H]3[C@@H]4CCC5=CC(=O)C=C[C@]5(C)[C@H]4C(O)C[C@]3(C)[C@]2(C(=O)CO)O1 (stereo not given in full)
C[C@H](CN1c2ccccc2Sc2cccnc21)N(C)C
CCC1OC(=O)C[C@@H](O)[C@H](C)[C@@H](OC2OC(C)CC(N(C)C)C2O)[C@@H](CC=O)C[C@@H](C)C(=O)/C=C/[C@]2(C)OC2C1C (stereo not given in full)
CC(=O)CC(c1ccccc1)C1C(=O)Oc2ccccc2C1=O (stereo not given)
CN(C)CC/C=C1\c2ccccc2COc2ccc(CC(=O)O)cc21
Nc1nc(/C(=C/CC(=O)O)C(=O)NC2C(=O)N3C(C(=O)O)=CCSC23)cs1 (stereo not given)
Cc1cn([C@H]2CC(F)[C@@H](CO)O2)c(=O)[nH]c1=O (stereo not given in full)
C=C1CC[C@H](O)C/C1=C/C=C1\CCC[C@]2(C)[C@@H]([C@H](C)CC[C@@H](O)C(C)(C)O)CC[C@@H]12
C[C@]12CCC(=O)C=C1[C@@H]1C[C@H]1[C@H]1[C@@H]3[C@@H]4C[C@H]4[C@@]4(CCC(=O)O4)[C@@]3(C)CC[C@@H]12
NC(=O)OC[C@@H]1[C@H](NC(=O)/C(=N/OCC(=O)O)c2csc(N)n2)C(=O)N1S(=O)(=O)O
O=C1Oc2ccccc2C(=O)C1C(CC(O)c1ccc(-c2ccc(Br)cc2)cc1)c1ccccc1 (stereo not given)
CNC(=O)C(N)CSC(C)C1=C(C)c2cc3[n-]c(cc4nc(cc5[n-]c(cc1n2)c(C)c5CCC(=O)O)C(CCC(=O)O)=C4C)c(C)c3C(C)SCC(N)C(=O)NC.[Fe+2] (stereo not given)
CC(=O)NC1[C@H]([C@H](O)[C@H](O)CO)OC(C(=O)O)=C[C@H]1N=C(N)N (stereo not given in full)
CC(=O)NC[C@@H]1CN(c2ccc(N3CCOCC3)c(F)c2)C(=O)O1
NC(C(=O)O)c1ccc(O)cc1 (stereo not given)

Potency, active:
COc1cc([C@H]2c3cc4c(cc3[C@@H](O[C@H]3O[C@H]5CO[C@@H](C)O[C@H]5[C@@H](O)[C@@H]3O)[C@@H]3COC(=O)[C@H]23)OCO4)cc(OC)c1O 4460 nM
COc1cccc2c1C(=O)c1c(O)c3c(c(O)c1C2=O)C[C@@](O)(C(=O)CO)C[C@@H]3OC1CC(N)C(O)C(C)O1 (stereo not given in full) 354 nM
CC[C@@]1(O)C[C@H](O[C@H]2C[C@@H](N(C)C)[C@@H](O[C@H]3C[C@@H](O)[C@@H](O[C@H]4CCC(=O)[C@@H](C)O4)[C@@H](C)O3)[C@@H](C)O2)c2c(cc3c(c2O)C(=O)c2c(O)cccc2C3=O)[C@H]1C(=O)OC 199 nM
CNC1CCc2cc(OC)c(OC)c(OC)c2-c2ccc(OC)c(=O)cc21 (stereo not given) 178 nM
CCCCC(=O)OCC(=O)[C@]1(O)Cc2c(O)c3c(c(O)c2[C@H](OC2CC(NC(=O)C(F)(F)F)C(O)C(C)O2)C1)C(=O)c1c(OC)cccc1C3=O (stereo not given in full) 2510 nM
